Our source for the activation values is PubChem BioAssay AID624414 (National Center for Advancing Translational Sciences (NCATS), 2012).

In all, about 410,000 compounds went through this assay and about 480 (0.12%) were called active. This is one part of a sample in which actives are shown more often than they occur. A number with no mark means an inactive call. Rule as the data show it: active = activation above about 50%; inconclusive = mostly about 30% to 49%; inactive = weaker than that.

In the assay the target is Mucolipin-1 (Homo sapiens) (UniProt Q9GZU1). As to the kind of experiment: qHTS for Agonists of the Human Mucolipin Transient Receptor Potential 1 (TRPML1). Also: 0% is about no effect. The note with it: TRPML1-expressing cells, Ca2+ dye fluorescence, FDSS; stronger effect = higher value. From the text: Mutations of human Mucolipin transient receptor potential 1 (TRPML1) cause type IV mucolipidosis (ML4), a devastating neurodegenerative disease in young children. […] Currently, there is no treatment for ML4. […] Under physiological conditions, TRPMLs regulate membrane trafficking by transducing information about PI(3,5)P2 levels into changes in juxtaorganellar Ca2+, thereby triggering membrane fusion/fission events in the late endocytic pathways (endolysosomal trafficking). In addition, TRPML1 mediates release of Fe2+ from late endosomes and lysosomes, which is essential for cellular iron metabolism. Thus, impaired ion (Ca2+ and Fe2+) homeostasis underlies lysosomal dysfunction and ML4 phenotypes. In ML4 cells, the problem is twofold. First, defective Ca2+-dependent membrane trafficking due to TRPML1-deficiency causes accumulation of lipids and other bio-materials in the lysosome. The second strike comes from the lysosomal iron overload (due to impairment of TRPML1's Fe2+ conductivity), which converts the accumulated materials into the nondegradable (resistant to lysosomal degradation) lipofuscin (also called aging pigment) in the lysosome. Lipofuscin accumulation dramatically compromises the functions of lysosomes.
Sequence of Mucolipin-1 (Homo sapiens) (Q9GZU1 whole entry, looked up, the tested form may be a part): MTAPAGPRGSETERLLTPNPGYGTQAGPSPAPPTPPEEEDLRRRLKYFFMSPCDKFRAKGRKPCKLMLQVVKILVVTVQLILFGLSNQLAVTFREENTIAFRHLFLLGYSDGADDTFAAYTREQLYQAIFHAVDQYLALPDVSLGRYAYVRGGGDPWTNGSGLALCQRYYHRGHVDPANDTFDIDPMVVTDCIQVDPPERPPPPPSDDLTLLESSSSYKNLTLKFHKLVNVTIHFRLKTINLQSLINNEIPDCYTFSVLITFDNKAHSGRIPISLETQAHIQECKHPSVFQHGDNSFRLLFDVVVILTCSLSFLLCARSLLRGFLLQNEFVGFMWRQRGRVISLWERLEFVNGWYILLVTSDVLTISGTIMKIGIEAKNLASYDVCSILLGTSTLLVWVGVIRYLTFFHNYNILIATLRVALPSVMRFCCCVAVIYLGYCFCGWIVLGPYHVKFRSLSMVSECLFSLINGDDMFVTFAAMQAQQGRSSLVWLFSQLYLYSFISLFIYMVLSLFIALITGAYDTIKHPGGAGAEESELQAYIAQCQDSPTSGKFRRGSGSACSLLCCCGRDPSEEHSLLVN
Niemann-Pick type C (NPC) disease is another lysosome storage disease (LSD) with severe neurodegeneration during the childhood. Currently, there is no cure for NPC. […] Thus, TRPML1 is likely to be an essential regulator of lysosome ion homeostasis. We specifically hypothesize that stimulating TRPML1's Fe2+/Ca2+ channel activity in the lysosome using synthetic agonists can alleviate neurodegeneration associated with ML4 or NPC.
To this end, a high throughput screen was developed in a miniaturized format to screen against the Molecular Libraries Small Molecule Repository (MLSMR) to find small molecules that act either as inhibitors or agonist against the TRPML1 channel.
NIH Chemical Genomics Center [NCGC]
NIH Molecular Libraries Probe Centers Network [MLPCN]
Assay Submitter (PI): Haoxing Xu, University of Michigan Ann Arbor
TRPML1-DL cells are dissociated from flasks, counted and, brought up to a density of 500,000 cells per mL of media containing a 1X Tet inducer. Using a Multidrop Combi, 3uL of this cell solution is dispensed to each well of a 1536 TC treated, black, clear bottom hi base plate for a final cell density of 1,500 cells per well. The assay plates are incubated overnight (approximately 16 hours) at 37 degrees C and 5% CO2. Using a Multidrop Combi, 2uL of ABD Ca8 no wash dye plus quencher is added to each well. The assay plates incubate at room temperature in the dark for 45-90 minutes. The assay plate is read on the FDSS using the following protocol: 10 second baseline read, 23nL of compounds and controls are added using 1536 pintool, agonist read for 110 seconds, 1 uL EC80 addition (4uM final 54-4 diluted in media), antagonist read for 110 seconds.
As to `COc1ccc(Br)cc1C1C2C=CCC(C)C2C(=O)N1Cc1ccccc1` (stereo not given), the activation was 1.3%. The figure for `Cc1[nH]c2ccccc2c1C(=O)C(=O)N(C)c1ccccc1` is -0.513%; for `Cc1cc2nc3c(=O)n(Cc4ccccc4)c(=O)[nH]c3nc2cc1N` it is 94.8% (active); for `CC(C)(C)C1CCC(NC(=O)c2cnn3c2NC(=C2CC2)C=C3C(F)F)CC1` (stereo not given) it is -1.12%.

As for `COc1cc2nc(Cl)nc(NC3CC3)c2cc1OC`, the activation was -0.998%. The value for `O=C(Nc1ccccc1C(F)(F)F)c1nc(S(=O)(=O)Cc2ccccc2F)ncc1Cl` was 0.0634%. As to `COc1cc(OC)c(NC(=O)Cc2ccc(-n3c(C)nc4cccnc43)cc2)cc1Cl`, the activation is 2.46%. The value for `CC(C)(C)c1ccc(C(=O)C[N+]2(C)CCCc3ccccc32)cc1` (stereo not given) was -0.62%.

Regarding `CCCCSc1ncnc2c1sc1nc(N3CCOCC3)c3c(c12)CCCC3`, the activation is 0.201%. The value for `C(=Nc1ccc(/C=C/c2ccnc3ccccc23)cc1)Nc1ccc(/C=C/c2ccnc3ccccc23)cc1` was 8.34%; that for `COc1ccccc1N1CCN(c2ncnc3onc(-c4ccc(F)cc4)c23)CC1` was 0.772%; that for `O=C(NC1CC(=O)N(c2ccc(F)cc2)C1)c1cccs1` (stereo not given) was -0.226%. The figure for `COc1ccc(Cn2c(=O)n(-c3ccccc3C)c(=O)c3c4c(sc32)CN(C(C)=O)CC4)cc1` is -0.696%; for `O=[N+]([O-])c1ccc(/C=C/c2ccc3cccnc3c2)cc1` it is -0.507%; for `O=C(Cc1ccc(Cl)cc1)Nc1ccc2nn(-c3ccc(Cl)cc3)nc2c1` it is -0.688%. The value for `CCOC(=O)c1ccc(NC(=O)CC2C(=O)N(c3ccccc3)C(=O)N2Cc2cccs2)cc1` (stereo not given) was 0.378%; that for `O=C(Nc1ccc(Cl)cc1)c1cnn2c1NC(=C1CC1)C=C2C(F)F` was -0.513%. On to `CCOC(=O)CC1C(=O)NCCN1c1nc2c(C)cccn2c(=O)c1/C=C1\SC(=S)N(C(C)CC)C1=O` (stereo not given), for which the activation was 71% (active). For the compound `Cc1cccc(-n2c(=O)c3c(c4cc(C)ccc4n3C)n(CC(=O)Nc3ccccc3Cl)c2=O)c1`, the activation was 1.58%. In the case of `CCOc1ccc(/C=C(\C#N)c2nc3ccccc3c(=O)[nH]2)cc1OC`, the activation was 1.09%. The value for `CN(C)c1ccc(/C=C/c2sc3ccccc3[n+]2C)cc1` was -0.317%. The value for `CN(C)c1cccc2ccccc12` was -0.266%; that for `CN(C)c1ccc(C=Nc2ccc(/C=C/c3ccnc4ccccc34)cc2)cc1` was 1.17%; that for `COc1ccc(-c2nc(=N)sn2-c2ccccc2)cc1` was 12.5%. The value for `O=C(c1ccc2c(c1)N(Cc1ccccc1)C(=O)c1ccccc1S2(=O)=O)N1CCC(Cc2ccccc2)CC1` was 0.0562%.

Consider `CCOC(=O)c1c(NC(=O)c2ccc(S(=O)(=O)N3CCCC(C)C3)cc2)sc2c1CCN(C(C)C)C2` (stereo not given), for which the activation is 0.257%. The figure for `O=C1C[C@H]2C=CCc3cccc(c32)CN1Cc1ccccc1` is -0.974%. In the case of `CS(=O)c1ccc(/C=C2\C=Cc3ccccc32)cc1` (stereo not given), the activation is -0.666%. The figure for `CC1CC(C)CN(c2oc(-c3ccc(OCc4ccc(Cl)cc4)cc3)nc2C#N)C1` (stereo not given) is -0.254%. On to `Cc1ccc(NC(=O)c2ccc(CN3CC(=O)N4CCCCC4C3=O)cc2)c(Cl)c1` (stereo not given), for which the activation was 2.76%. The value for `CC(C)(C)OC(=O)N(Cc1ccco1)S(=O)(=O)c1ccccc1Br` was 0.62%. The value for `Cc1ccccc1NC(=O)Cn1c(=O)n(CC2CCC(C(=O)NCCc3ccccc3)CC2)c(=O)c2ccccc21` (stereo not given) was 0.124%; that for `CN(C)c1ccc(/C=C/C=C/c2ccnc3ccccc23)cc1` was 52.7% (active). The value for `CCN1CCN(c2ncc3c(n2)CC(c2ccccc2O)CC3=O)CC1` (stereo not given) was -0.182%; that for `O=C(COC(=O)c1ccccc1OCCOc1ccccc1)Nc1cccc(Br)c1` was -1.41%; that for `CCOc1n[nH]c(-c2ccccc2)n1` was 0%. As for `CCOc1ccc2oc(=O)cc(CN3CCN(C(=O)c4ccc(F)cc4)CC3)c2c1`, the activation was 0.651%. The figure for `O=C(Nc1ccc([N+](=O)[O-])cc1)c1cnn2c1NC(=C1CC1)C=C2C(F)F` is -0.353%.

In the case of `O=C(O)C1=C/C(=C/C=[N+]2c3cc(O)c(O[C@H]4OC(CO)[C@@H](O)[C@@H](O)[C@@H]4O)cc3C[C@@H]2C(=O)[O-])C[C@H](C(=O)O)N1` (stereo not given in full), the activation is -0.0321%. The figure for `COc1cc2nc(N3CCCN(C)CC3)nc(NC3CC3)c2cc1OC` is -0.539%.

As to `COc1ccc(C(=O)Nc2nonc2-c2ccc(OC)c(OC)c2)cc1Cl`, the activation is 2.17%. With `Cc1ccc(CNC(=O)c2ccccc2CCc2ccccc2)cc1`, the activation is 0.628%. The value for `CCc1ccc(CNCc2c(C(=O)O)n(Cc3ccc(F)cc3Cl)c3cc(OC)ccc23)cc1` was 0.807%. The value for `OCC(O)C(O)C(O)C(O)C=Nc1ccc(/C=C/c2ccnc3ccccc23)cc1` (stereo not given) was 6.02%; that for `Nc1nc(N)c(N=O)c(N)n1` was -0.147%; that for `O=C(C[n+]1ccncc1)c1ccc2c(c1)CCCC2` was -0.708%. The figure for `CC(=O)c1ccc(NS(=O)(=O)c2ccc(-c3cc(C)no3)s2)cc1` is -0.182%.

As for `Cc1nn(C)cc1N1C(=O)c2cccc3c(N)ccc(c23)C1=O`, the activation is 66.8% (active). The figure for `CN1C(=O)c2cccc3c(N)ccc(c23)C1=O` is 85.5% (active). The figure for `CCOc1cc2[nH]c(=O)n(Cc3ccc(C(=O)NCCN(CC)CC)cc3)c(=O)c2cc1OCC` is -0.328%; for `COc1ccc(/C=C/c2ccccn2)cc1OC` it is -0.792%. The value for `CCC(=O)Nc1ccc(C)cc1-c1nc2ccccc2n(Cc2ccccc2)c1=O` was 0.405%; that for `COC(=O)C1=C(c2ccccc2)c2ccccc2S(=O)(=O)N1CC(=O)Nc1ccccc1C(F)(F)F` was 1.11%; that for `COc1ccccc1NC(=O)CSC1=Nc2ccccc2C2=NC(CC(=O)NCc3cccs3)C(=O)N12` (stereo not given) was 3.51%. `Cc1ccc2nc(CNC(=O)c3ccccc3)[nH]c2c1`: the activation was 2.07%. The value for `Nc1ccccc1N` was -0.412%; that for `COc1ccccc1CNc1nccn(-c2ccc(F)cc2)c1=O` was 0.564%; that for `Oc1ccccc1CN1CCN(C(c2ccccc2)c2ccccc2)CC1` was 84.3% (active). The figure for `CCCN1CCC(=O)N(C(CSc2ccc(C)cc2)Cc2ccccc2)CC1` (stereo not given) is 1.24%; for `Cc1csc(NCC(=O)c2c[nH]c3ccccc23)n1` it is -0.545%; for `COc1ccc(C(=O)NCC(c2ccc(N(C)C)cc2)N2CCc3ccccc32)c(OC)c1` (stereo not given) it is -0.0968%. The figure for `N#Cc1ccc[n+](CC(=O)c2ccc(F)cc2)c1` is 1.03%; for `Cc1cccc(N2CCN(C(c3ccccc3)c3nnnn3CC3CCCO3)CC2)c1C` (stereo not given) it is 83.5% (active); for `Cc1cccc(NC(=O)COC(=O)c2ccccc2OCc2cccc(Br)c2)c1` it is -0.0809%.

Turning to `Cc1ccc(-c2nnc3ccc(SCC(N)=O)nn23)cc1`, the activation is -0.578%.

Turning to `CC(C)c1ccc(NC(=O)Cn2nnc(C(=O)NCCc3ccccc3)c2N)cc1`, the activation is 1.91%.

As for `CC(C)(C)OC(=O)N1CCC(c2c(C(=O)N3CCN(c4cccc(Cl)c4)CC3)cnn2-c2cccc(Cl)c2)CC1`, the activation is 69.8% (active). The value for `SCc1nc2ccc(Cl)cc2[nH]1` was -0.507%; that for `S=c1[nH]c(=S)c2n[nH]nc2[nH]1` was 0%; that for `Cc1cccc(-n2ncc(C(=O)N3CCc4ccccc4C3)c2C2CCN(C(=O)OC(C)(C)C)CC2)c1` was 0.364%.

Take `CC1(C)C=Cc2c(ccc(C(=O)/C=C/c3ccccc3)c2O)O1`: the activation was 19.2%. The value for `CN(CC(=O)Nc1ccc(F)cc1)CC(=O)N1CCCCC1` was -0.517%; that for `CCc1ccc(C2CC(=O)c3c([nH]c(C(=O)OCc4ccc(C)cc4)c3C)C2)cc1` (stereo not given) was 1.69%; that for `Cc1csc[n+]1CCC1CCCCC1` was 0.413%.

Consider `CN(C)C1=C2C=CC=CC2/C(=C2/C=Cc3ccccc32)C=C1` (stereo not given), for which the activation is -0.475%. The value for `OC(CBr)CN1CCCCC1` (stereo not given) was -0.38%. The value for `CC(=O)N1CCN(CC(c2ccccc2)c2ccccc2)CC1` was -0.726%; that for `COc1ccc(S(=O)(=O)c2c(Nc3cccc(Cl)c3)sc(C(=O)c3ccccc3)c2N)cc1` was 14.6%. The figure for `CCn1c2ccccc2c2cc(CN3CCN(Cc4cccc(Cl)c4)CC3)ccc21` is 1.83%; for `CC(C)(C)n1ncc2c(=O)n(Cc3ccc(C(=O)c4ccccc4)cc3)cnc21` it is 2.07%.

For the compound `Brc1cccc[n+]1Cc1cccc(C[n+]2ccccc2Br)c1`, the activation is 0.0634%. The value for `CCN(CC)c1ccc2cc(C(N)=O)/c(=N\NC(=O)c3ccncc3)oc2c1` was 81% (active); that for `CN(C)c1ccc(/C=c2\[nH]c(=O)/c(=C/c3ccc(N(C)C)cc3)[nH]c2=O)cc1` was 0.206%. As for `Cc1cc(C)cc(NC(=O)N(C)Cc2ccccc2)c1`, the activation is 0.932%.

For `CN(C(=O)CN(CCO)CC(=O)N(C)C(C)(C)Cc1ccccc1)C(C)(C)Cc1ccccc1`, the activation was 51.2% (active). The value for `O=C1O/C(=C\c2ccc(O)cc2)C(O)=C1c1ccc(O)cc1` was -0.353%; that for `C=CCNC(=O)c1ccc2nc(-c3ccco3)c(-c3ccco3)nc2c1` was -0.254%. The figure for `CN(C)c1ccc(/C=C2\C=Cc3ccccc32)cc1Br` is 0.0951%; for `CCN1CCN(c2ccc(/C=C/c3ccnc4ccccc34)cc2)CC1` it is 5.01%; for `CCN(CC)CCCC(C)Nc1ccnc2cc(Cl)ccc12` (stereo not given) it is 0.571%.
